Some compounds were tested as several samples or in several runs, with calls that do not always agree. Calls of active or inactive are those of the source. The calls were made as follows: active = hit-call score of the fitted dose curve at least 0.9, where 1 is the maximum; inactive = score below 0.9.
Experiment: APR_HepG2_MitoMembPot_72hr: Apredica 72-hour HepG2 Assay for Mitochondrial Membrane Potential (AID 2282917)
Details: imaging, actives raise or lower the signal
Method: APR_HepG2_72hr is a cell-based, multiplexed-readout assay that uses HepG2, a human liver cell line, with measurements taken at 72 hours after chemical dosing in a 384-well plate.APR_HepG2_MitoMembPot_72hr is one of 10 assay component(s) measured or calculated from the APR_HepG2_72hr assay. It is designed to make measurements of dye binding, a form of membrane potential reporter, as detected with fluorescence intensity signals by HCS Fluorescent Imaging technology.Data from the assay component APR_HepG2_MitoMembPot_72hr was analyzed into 1 assay endpoint. This assay endpoint, APR_HepG2_MitoMembPot_72hr, was analyzed with bidirectional fitting relative to DMSO as the negative control and baseline of activity. Using a type of membrane potential reporter, gain or loss-of-signal activity can be used to understand changes in the signaling. Furthermore, this assay endpoint can be referred to as a primary readout, because this assay has produced multiple assay endpoints where this one serves a signaling function. To generalize the intended target to other relatable targets, this assay endpoint is annotated to the cell morphology intended target family, where the subfamily is organelle conformation.
Cells were treated with dimethyl sulfoxide (DMSO) as a solvent control at a final concentration of 0.5% v/v or with compounds in DMSO with a resulting final DMSO concentration of 0.5% v/v. Compound treatment was done at concentrations of 0.39, 0.78, 1.56, 3.12, 6.24, 12.5, 25, 50, 100, and 200 uM in duplicate on each plate. Cells were treated with compounds for 1, 24, or 72 hr. Carbonyl […] m-chloro-phenylhydrazone (CCCP) and taxol were used as positive controls for mitochondrial function and cytoskeletal stability, respectively; DMSO served as the negative control for this experiment. Cells were fixed by the direct addition of 50 uL formaldehyde in Hank's Balanced Salt Solution (HBSS) to a final concentration of 3.7%. After incubation in the fixation medium for 30 min at room temperature (293-298 K), cells were rinsed twice with HBSS and treated with cell permeabilization buffer (16 uL of 0.5% Triton X-100) for 10 min at room temperature (293-298 K) before labeling. For mitochondrial membrane potential and mitochondrial measurements, pre-fixed cells were incubated with 50 uL of MitoTracker Red CMXRos (Invitrogen) at a concentration of 250 nM for 30 min before fixation. In the remaining cases, post-fixed cells were labeled by incubation with a multiplexed mixture of primary antibodies in HBSS for 60 min at room temperature (293-298 K) to detect immunoreactivity of c-Jun (1:500), phospho-histone H3 (1:100), phospho-histone H2A.x (1:200), p53 (1:400), alpha-tubulin (1:200) and Hoechst 33342 (2 ug/mL). Cells were labeled for multiplexed imaging on two separate plates: a) Hoechst 33342, MitoTracker Red, phospho-histone H3, and alpha-tubulin, and b) Hoechst 33342, phospho-histone H2A.x, and c-Jun. A final rinse with HBSS (50 uL) was performed before analysis. The primary and secondary antibodies for the proteins were phospho-histone H3 (rabbit anti-phospho-histone H3 and FITC-donkey anti-rabbit IgG), phospho-histone H2A.x (mouse anti-phospho-histone H2A.x and FITC-donkey anti-mouse IgG), c-Jun (rabbit anti-phospho-c-Jun and Cy3-donkey anti-rabbit IgG), p53 (sheep anti-p53 and Cy5-donkey anti-sheep IgG), alpha-tubulin (mouse anti-alpha-tubulin and Cy5-donkey anti-mouse IgG). These antibodies are available as the CellCiphr HepG2 assay kit (Millipore).Digital images of each well were captured using a Cellomics ArrayScan VTI (Thermo Scientific Cellomics) (0.8 NA objective, 0.63x optical coupler, and XF-93 filter set) at 20x magnification. The images were acquired using the autofocus feature of the ArrayScan instrument, which entails the following steps. First, the camera focuses on channel 1 (Hoechst 33342), where nuclei are identified. Second, a Z offset of 1 um is used for capturing mitochondria (MitoTracker Red). […]

Compound	outcome	AC50
CC(=O)[O][Hg][c]1ccccc1	inactive	
CN(C)N=O	inactive	
C[C@@H]1C[C@@H]([C@H](O)CC2CC(=O)NC(=O)C2)C(=O)[C@@H](C)C1	inactive	
O=C(O)C(F)(F)C(F)(F)C(F)(F)C(F)(F)C(F)(F)C(F)(F)F	inactive	
O=C(O)C(F)(F)C(F)(F)C(F)(F)C(F)(F)C(F)(F)C(F)(F)C(F)(F)C(F)(F)C(F)(F)C(F)(F)F	inactive	
CC(C)(C)CC(C)(C)c1ccc(O)cc1	inactive	
Oc1cccc2cccnc12	inactive	
CC(C)(OO)c1ccccc1	inactive	
O=C(Nc1ccc2[nH]ccc2c1)c1cc2cc(F)ccc2n1Cc1cccc(F)c1		1.02 µM (active)
C[C@]12CCC(=O)C[C@@H]1CC[C@@H]1[C@@H]2CC[C@]2(C)[C@@H](O)CC[C@@H]12	inactive	
C=CC(=O)OCCCCCC(C)C	inactive	
CCC(C)(C)c1ccc(O)c(C(C)(C)CC)c1	inactive	
CCN1CCC2(CC1)COc1cc3c(cc12)N(C(=O)c1ccc(-c2ccc(-c4nnc(C)o4)cc2C)cc1)CC3		75.1 µM (active)
COc1cc(-c2ccc(N)c(OC)c2)ccc1N	inactive	14.3 µM (active)
ClCC(Cl)CCl	inactive	
CCC(=O)C(CC(C)N(C)C)(c1ccccc1)c1ccccc1 (centres undefined)	inactive	
O=c1[nH]c(=O)[nH]c(=O)[nH]1		99.5 µM (active)
Cc1ccccc1N	inactive	
Cn1sc(Cl)cc1=O		120 µM (active)
CC(C)(C)c1cc(O)ccc1O	inactive	
NC(=O)O	inactive	
O=C(O)C(Cl)(Cl)Cl	inactive	
C=C(C)C(=O)[O][Sn]([CH2]CCC)([CH2]CCC)[CH2]CCC	inactive	
ClC1(Cl)C2(Cl)C3(Cl)C4(Cl)C(Cl)(Cl)C5(Cl)C3(Cl)C1(Cl)C5(Cl)C24Cl (centres undefined)	inactive	
CC12CC1(C)C(=O)N(c1cc(Cl)cc(Cl)c1)C2=O (centres undefined)	inactive	
CCCCCCCCc1ccc(O)cc1		34.6 µM (active)
O=C1C2(Cl)C3(Cl)C4(Cl)C(Cl)(Cl)C5(Cl)C3(Cl)C1(Cl)C5(Cl)C24Cl (centres undefined)	inactive	
CC(C)(c1ccccc1)c1ccc(O)c(C(C)(C)c2ccccc2)c1	inactive	

Source: PubChem BioAssay (EPA / NIEHS)
